Data as given in ChEMBL document CHEMBL2218924, “A broad activity screen in support of a chemogenomic map for kinase signalling research and drug discovery” (Biochem J, 2013).

Key:
[1] = target: T1, Serine/threonine-protein kinase 17A (Homo sapiens) (UniProt Q9UEE5); details: at 10 µM
T1 sequence (whole entry): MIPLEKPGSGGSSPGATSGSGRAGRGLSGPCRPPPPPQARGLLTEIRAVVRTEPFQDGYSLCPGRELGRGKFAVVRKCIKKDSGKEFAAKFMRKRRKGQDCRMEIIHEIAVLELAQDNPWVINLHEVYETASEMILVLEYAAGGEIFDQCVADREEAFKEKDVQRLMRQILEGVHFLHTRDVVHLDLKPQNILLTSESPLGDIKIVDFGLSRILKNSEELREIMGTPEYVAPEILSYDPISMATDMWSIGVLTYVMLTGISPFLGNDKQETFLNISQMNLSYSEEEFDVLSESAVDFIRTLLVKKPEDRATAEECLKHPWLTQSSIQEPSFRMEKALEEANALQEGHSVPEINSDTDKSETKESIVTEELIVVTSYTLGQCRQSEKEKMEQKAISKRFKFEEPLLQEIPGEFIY

[2] = target: T2, Dual specificity tyrosine-phosphorylation-regulated kinase 2 (Homo sapiens) (UniProt Q92630); details: at 1 µM
T2 sequence (whole entry): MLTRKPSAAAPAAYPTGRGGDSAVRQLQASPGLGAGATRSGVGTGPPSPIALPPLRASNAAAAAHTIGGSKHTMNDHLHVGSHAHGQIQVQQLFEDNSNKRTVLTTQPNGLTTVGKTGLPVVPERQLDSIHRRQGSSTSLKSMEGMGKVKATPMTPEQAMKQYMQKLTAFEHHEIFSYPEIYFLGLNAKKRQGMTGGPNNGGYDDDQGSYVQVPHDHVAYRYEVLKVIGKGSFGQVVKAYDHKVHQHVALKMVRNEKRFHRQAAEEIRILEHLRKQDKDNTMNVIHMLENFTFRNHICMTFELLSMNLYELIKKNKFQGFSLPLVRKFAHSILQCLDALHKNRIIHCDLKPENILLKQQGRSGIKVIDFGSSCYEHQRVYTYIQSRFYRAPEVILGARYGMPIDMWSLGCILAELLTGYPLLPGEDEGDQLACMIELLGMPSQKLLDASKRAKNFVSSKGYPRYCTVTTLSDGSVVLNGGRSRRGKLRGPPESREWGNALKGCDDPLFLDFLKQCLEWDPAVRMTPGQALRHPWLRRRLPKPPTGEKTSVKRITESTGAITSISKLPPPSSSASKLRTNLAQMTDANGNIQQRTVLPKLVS

[3] = target: T2, Dual specificity tyrosine-phosphorylation-regulated kinase 2 (Homo sapiens); details: at 10 µM
[4] = target: Epidermal growth factor receptor (Homo sapiens) (UniProt P00533); details: at 1 µM
[5] = target: Epidermal growth factor receptor (Homo sapiens) (UniProt P00533); details: at 10 µM
[6] = target: T3, Ephrin type-A receptor 1 (Homo sapiens) (UniProt P21709); details: at 1 µM
T3 sequence (whole entry): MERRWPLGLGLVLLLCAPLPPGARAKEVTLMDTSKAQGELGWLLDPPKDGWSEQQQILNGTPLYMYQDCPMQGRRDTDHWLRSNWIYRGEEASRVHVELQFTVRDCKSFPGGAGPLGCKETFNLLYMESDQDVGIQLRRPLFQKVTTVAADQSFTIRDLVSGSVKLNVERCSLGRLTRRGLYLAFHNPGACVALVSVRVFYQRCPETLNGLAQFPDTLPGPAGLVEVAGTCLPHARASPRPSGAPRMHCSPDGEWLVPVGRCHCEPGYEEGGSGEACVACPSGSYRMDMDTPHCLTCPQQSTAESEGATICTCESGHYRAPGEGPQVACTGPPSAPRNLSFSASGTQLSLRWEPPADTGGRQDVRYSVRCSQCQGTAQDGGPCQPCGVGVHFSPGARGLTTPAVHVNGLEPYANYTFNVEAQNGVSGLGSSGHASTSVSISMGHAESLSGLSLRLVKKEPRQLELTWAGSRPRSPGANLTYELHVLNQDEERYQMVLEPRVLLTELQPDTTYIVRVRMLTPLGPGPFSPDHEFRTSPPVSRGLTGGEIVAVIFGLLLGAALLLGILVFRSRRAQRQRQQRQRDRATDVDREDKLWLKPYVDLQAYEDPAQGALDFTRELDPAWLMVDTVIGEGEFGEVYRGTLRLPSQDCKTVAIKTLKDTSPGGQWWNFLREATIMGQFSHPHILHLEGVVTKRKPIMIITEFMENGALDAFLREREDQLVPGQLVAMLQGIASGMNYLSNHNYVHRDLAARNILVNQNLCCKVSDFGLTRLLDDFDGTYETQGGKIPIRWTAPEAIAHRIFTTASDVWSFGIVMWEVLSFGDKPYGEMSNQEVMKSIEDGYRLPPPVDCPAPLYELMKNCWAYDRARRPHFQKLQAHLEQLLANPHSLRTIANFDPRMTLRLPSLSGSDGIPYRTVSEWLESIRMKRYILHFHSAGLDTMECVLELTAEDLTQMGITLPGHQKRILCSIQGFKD

[7] = target: T3, Ephrin type-A receptor 1 (Homo sapiens); details: at 10 µM
[8] = target: Ephrin type-A receptor 2 (Homo sapiens) (UniProt P29317); details: at 1 µM
[9] = target: Ephrin type-A receptor 2 (Homo sapiens) (UniProt P29317); details: at 10 µM
[10] = target: T4, Ephrin type-A receptor 3 (Homo sapiens) (UniProt P29320); details: at 1 µM
T4 sequence (whole entry): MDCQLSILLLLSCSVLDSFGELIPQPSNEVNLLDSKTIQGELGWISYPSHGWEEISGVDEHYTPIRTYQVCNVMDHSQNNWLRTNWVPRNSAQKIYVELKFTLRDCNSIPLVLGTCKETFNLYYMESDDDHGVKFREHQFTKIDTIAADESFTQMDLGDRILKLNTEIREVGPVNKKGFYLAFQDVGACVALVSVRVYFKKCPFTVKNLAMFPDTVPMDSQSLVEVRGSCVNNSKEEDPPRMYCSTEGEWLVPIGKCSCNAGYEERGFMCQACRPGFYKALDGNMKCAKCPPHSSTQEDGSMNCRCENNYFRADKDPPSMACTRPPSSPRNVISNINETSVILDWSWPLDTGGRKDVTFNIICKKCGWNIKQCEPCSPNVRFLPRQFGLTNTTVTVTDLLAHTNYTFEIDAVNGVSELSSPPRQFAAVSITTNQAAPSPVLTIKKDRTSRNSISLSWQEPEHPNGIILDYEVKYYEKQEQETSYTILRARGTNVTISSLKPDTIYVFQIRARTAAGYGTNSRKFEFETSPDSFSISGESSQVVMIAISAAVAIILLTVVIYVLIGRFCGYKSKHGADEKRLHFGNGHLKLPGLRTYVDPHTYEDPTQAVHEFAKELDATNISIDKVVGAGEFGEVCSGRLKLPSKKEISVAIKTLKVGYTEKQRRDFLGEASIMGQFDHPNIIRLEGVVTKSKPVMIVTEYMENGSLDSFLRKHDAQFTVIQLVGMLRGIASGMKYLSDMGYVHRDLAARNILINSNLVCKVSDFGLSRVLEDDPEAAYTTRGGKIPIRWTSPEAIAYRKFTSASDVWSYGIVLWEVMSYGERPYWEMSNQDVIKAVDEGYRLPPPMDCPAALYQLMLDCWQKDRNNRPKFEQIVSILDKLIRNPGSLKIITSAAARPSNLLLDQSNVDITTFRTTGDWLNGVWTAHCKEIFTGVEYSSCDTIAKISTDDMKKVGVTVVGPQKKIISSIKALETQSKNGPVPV

[11] = target: T4, Ephrin type-A receptor 3 (Homo sapiens); details: at 10 µM
[12] = target: Ephrin type-A receptor 4 (Homo sapiens) (UniProt P54764); details: at 1 µM
[13] = target: Ephrin type-A receptor 4 (Homo sapiens) (UniProt P54764); details: at 10 µM
[14] = target: Ephrin type-A receptor 5 (Homo sapiens) (UniProt P54756); details: at 1 µM
[15] = target: Ephrin type-A receptor 5 (Homo sapiens) (UniProt P54756); details: at 10 µM
[16] = target: Ephrin type-A receptor 7 (Homo sapiens) (UniProt Q15375); details: at 1 µM
[17] = target: Ephrin type-A receptor 7 (Homo sapiens) (UniProt Q15375); details: at 10 µM
[18] = target: T5, Ephrin type-A receptor 8 (Homo sapiens) (UniProt P29322); details: at 1 µM
T5 sequence (whole entry): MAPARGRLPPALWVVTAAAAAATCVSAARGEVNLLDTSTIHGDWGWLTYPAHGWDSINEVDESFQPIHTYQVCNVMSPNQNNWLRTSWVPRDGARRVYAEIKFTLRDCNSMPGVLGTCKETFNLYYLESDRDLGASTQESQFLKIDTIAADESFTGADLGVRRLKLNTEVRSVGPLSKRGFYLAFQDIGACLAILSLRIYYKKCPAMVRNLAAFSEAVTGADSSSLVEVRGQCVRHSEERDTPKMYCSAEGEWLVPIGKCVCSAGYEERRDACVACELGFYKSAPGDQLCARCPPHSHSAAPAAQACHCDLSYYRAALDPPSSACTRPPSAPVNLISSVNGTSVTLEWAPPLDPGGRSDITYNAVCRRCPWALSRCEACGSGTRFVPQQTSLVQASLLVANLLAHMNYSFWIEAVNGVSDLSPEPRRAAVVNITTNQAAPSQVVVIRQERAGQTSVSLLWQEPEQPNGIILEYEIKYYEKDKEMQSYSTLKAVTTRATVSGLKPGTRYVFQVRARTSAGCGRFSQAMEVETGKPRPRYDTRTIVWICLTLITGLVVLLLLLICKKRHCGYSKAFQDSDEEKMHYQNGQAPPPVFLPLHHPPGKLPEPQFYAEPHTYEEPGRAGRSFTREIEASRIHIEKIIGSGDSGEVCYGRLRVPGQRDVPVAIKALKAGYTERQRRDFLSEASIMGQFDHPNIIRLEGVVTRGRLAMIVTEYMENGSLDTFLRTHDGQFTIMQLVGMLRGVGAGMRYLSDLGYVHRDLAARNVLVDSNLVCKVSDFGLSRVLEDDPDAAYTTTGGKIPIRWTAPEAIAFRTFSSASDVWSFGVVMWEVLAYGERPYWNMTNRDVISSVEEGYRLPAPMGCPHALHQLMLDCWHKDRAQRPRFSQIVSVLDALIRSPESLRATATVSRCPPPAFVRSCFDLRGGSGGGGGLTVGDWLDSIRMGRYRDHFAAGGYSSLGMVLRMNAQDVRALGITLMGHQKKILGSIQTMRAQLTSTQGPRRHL

[19] = target: T5, Ephrin type-A receptor 8 (Homo sapiens); details: at 10 µM
[20] = target: T6, Ephrin type-B receptor 1 (Homo sapiens) (UniProt P54762); details: at 1 µM
T6 sequence (whole entry): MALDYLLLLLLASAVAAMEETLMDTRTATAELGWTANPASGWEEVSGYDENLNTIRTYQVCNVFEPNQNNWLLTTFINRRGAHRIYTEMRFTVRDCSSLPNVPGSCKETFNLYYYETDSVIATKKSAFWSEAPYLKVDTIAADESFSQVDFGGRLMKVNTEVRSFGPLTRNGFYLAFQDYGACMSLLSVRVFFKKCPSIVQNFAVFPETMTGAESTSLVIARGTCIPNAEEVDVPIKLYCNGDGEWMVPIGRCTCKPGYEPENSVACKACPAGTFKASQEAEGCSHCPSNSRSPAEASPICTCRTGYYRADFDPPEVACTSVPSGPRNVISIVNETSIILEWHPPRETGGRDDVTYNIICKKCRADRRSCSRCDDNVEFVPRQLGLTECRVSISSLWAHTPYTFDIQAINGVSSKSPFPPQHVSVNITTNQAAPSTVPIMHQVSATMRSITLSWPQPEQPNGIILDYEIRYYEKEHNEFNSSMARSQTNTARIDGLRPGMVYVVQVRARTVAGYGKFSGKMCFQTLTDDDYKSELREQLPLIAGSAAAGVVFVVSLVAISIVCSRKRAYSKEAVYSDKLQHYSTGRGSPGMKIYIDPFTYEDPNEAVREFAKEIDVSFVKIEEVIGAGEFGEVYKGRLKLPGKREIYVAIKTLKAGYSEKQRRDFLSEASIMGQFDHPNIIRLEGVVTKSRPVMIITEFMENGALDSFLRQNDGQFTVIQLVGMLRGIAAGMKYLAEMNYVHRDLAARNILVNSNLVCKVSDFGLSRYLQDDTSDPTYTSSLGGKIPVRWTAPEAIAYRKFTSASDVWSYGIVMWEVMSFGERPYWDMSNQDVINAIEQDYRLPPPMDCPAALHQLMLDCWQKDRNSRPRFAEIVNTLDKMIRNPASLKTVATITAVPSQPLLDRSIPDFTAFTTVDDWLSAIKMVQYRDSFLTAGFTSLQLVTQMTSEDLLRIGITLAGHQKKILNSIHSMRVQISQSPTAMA

Chain of Ephrin type-A receptor 4 (Homo sapiens) (P54764 whole entry): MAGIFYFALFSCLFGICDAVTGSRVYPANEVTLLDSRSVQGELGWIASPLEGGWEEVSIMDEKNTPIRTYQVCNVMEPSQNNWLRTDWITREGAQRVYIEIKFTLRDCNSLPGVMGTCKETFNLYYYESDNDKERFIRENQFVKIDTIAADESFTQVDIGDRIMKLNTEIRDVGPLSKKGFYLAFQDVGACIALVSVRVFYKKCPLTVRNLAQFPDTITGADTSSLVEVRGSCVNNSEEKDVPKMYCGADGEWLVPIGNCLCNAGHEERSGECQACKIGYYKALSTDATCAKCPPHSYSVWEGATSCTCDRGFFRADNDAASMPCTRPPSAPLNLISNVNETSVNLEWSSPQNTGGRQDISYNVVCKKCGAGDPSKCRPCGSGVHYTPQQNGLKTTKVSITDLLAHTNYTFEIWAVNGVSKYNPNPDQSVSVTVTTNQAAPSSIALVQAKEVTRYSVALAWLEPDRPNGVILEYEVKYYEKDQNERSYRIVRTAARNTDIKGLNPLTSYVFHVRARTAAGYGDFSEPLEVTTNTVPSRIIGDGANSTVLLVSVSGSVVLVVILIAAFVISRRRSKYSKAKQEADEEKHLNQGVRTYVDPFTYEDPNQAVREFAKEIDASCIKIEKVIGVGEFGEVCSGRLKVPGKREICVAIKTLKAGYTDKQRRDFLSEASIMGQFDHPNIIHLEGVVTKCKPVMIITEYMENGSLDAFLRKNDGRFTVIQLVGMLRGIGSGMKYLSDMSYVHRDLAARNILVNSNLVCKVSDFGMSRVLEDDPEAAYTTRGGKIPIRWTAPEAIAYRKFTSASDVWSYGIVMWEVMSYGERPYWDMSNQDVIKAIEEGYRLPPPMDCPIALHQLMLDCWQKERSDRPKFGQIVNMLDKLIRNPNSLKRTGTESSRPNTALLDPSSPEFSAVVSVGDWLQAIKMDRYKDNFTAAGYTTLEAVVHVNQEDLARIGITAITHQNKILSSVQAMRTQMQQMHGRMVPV
Chain of Epidermal growth factor receptor (Homo sapiens) (P00533 whole entry): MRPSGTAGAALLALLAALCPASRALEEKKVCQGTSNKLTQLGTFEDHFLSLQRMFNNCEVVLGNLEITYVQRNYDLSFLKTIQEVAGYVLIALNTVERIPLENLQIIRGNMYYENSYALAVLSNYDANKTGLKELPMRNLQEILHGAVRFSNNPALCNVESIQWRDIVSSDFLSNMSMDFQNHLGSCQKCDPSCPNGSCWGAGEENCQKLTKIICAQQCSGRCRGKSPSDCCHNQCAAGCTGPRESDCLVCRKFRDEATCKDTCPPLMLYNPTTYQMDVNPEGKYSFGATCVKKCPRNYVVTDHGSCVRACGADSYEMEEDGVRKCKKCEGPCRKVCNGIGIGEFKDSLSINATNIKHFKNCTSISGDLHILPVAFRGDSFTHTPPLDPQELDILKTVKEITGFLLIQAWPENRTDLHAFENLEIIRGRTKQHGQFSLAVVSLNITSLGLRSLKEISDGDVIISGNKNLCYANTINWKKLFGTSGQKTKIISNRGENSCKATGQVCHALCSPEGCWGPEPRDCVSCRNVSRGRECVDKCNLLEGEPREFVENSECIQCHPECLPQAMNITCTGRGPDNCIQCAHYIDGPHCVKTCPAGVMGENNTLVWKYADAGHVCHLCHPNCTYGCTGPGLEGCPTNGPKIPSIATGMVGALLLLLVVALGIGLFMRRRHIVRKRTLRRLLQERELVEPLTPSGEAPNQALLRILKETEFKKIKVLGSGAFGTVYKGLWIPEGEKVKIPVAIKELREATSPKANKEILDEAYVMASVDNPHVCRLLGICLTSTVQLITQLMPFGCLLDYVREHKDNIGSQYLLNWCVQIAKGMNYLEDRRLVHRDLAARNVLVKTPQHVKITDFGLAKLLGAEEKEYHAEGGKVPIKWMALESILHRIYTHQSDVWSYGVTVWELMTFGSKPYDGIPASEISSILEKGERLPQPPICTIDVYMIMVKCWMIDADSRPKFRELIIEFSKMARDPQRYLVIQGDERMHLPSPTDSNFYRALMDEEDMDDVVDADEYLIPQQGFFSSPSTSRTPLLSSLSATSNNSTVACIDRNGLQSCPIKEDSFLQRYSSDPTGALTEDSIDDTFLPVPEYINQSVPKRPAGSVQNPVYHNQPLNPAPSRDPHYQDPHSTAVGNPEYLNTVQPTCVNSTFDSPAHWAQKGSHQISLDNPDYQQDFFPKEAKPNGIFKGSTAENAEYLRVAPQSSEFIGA
Chain of Ephrin type-A receptor 5 (Homo sapiens) (P54756 whole entry): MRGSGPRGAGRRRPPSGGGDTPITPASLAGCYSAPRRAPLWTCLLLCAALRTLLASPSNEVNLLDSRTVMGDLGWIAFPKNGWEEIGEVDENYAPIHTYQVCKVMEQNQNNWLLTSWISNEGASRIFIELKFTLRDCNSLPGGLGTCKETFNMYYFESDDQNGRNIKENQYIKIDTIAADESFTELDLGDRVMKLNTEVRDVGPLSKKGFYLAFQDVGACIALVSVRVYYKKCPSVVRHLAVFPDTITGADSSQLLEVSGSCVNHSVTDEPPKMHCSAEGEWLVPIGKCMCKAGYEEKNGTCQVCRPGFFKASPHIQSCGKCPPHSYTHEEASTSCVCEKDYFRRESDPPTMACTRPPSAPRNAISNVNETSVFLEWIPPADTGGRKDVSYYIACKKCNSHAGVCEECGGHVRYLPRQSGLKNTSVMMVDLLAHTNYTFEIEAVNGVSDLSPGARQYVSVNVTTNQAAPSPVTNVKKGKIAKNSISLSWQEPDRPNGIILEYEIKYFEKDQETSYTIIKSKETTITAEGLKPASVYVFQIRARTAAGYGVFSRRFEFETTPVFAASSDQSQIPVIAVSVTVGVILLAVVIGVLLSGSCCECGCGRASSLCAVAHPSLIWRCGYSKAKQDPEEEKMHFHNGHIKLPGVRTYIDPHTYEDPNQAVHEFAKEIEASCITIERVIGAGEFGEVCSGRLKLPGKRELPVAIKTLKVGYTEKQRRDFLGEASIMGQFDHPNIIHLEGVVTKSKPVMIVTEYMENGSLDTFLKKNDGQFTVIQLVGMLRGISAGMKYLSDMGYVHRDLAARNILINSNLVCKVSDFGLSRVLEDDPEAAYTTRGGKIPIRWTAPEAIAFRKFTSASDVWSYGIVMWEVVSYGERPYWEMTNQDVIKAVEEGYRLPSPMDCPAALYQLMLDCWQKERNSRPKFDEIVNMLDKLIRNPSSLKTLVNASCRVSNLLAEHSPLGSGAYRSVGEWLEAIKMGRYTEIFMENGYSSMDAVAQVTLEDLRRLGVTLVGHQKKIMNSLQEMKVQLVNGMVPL
Chain of Ephrin type-A receptor 2 (Homo sapiens) (P29317 whole entry): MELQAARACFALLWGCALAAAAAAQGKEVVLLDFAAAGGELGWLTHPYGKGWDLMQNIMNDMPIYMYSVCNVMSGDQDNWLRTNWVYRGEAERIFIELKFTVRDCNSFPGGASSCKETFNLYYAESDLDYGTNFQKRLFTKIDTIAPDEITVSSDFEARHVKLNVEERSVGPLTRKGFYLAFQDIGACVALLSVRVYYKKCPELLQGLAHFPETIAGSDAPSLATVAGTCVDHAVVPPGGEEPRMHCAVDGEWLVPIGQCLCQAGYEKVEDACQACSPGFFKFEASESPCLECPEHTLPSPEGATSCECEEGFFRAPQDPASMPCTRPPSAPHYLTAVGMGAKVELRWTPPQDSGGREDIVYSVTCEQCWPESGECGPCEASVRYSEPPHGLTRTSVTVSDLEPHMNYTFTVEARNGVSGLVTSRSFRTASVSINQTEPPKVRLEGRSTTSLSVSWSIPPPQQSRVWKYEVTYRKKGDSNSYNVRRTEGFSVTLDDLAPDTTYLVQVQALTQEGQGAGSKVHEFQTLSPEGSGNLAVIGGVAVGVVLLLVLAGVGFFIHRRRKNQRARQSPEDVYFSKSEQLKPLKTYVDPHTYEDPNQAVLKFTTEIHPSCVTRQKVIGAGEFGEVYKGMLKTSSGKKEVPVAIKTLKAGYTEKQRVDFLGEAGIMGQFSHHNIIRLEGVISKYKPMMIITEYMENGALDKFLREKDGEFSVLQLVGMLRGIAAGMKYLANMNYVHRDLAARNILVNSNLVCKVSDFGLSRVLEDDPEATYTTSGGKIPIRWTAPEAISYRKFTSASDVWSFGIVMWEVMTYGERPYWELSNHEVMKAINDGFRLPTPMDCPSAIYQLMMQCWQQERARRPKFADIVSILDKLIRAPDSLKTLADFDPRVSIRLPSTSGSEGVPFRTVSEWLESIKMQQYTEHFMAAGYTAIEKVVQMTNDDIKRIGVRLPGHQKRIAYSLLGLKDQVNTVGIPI

Compound | residual activity [1] [%] | residual activity [2] [%] | residual activity [3] [%] | residual activity [4] [%] | residual activity [5] [%] | residual activity [6] [%] | residual activity [7] [%] | residual activity [8] [%] | residual activity [9] [%] | residual activity [10] [%] | residual activity [11] [%] | residual activity [12] [%] | residual activity [13] [%] | residual activity [14] [%] | residual activity [15] [%] | residual activity [16] [%] | residual activity [17] [%] | residual activity [18] [%] | residual activity [19] [%] | residual activity [20] [%]
CCN(CC)CCCCN1c2ccccc2Oc2ccc(Cl)cc21 | 138 | 105 | 103 | 124 | 127 | 102 | 124 | 108 | 109 | 113 | 97 | 116 | 100 | 108 | 113 | 105 | 103 | 98 | 114 | 100
O=C1c2ccccc2-[n+]2ccc3c([nH]c4ccccc43)c21 | 114 | 99 | 92 | – | – | 78 | 91 | 89 | 101 | 89 | 81 | 103 | 104 | 116 | 102 | 85 | 79 | 89 | 85 | 85
Nc1cccc(-c2cc3c(Oc4cccc(O)c4)ncnc3[nH]2)c1 | 32 | 89 | 62 | – | – | 2 | -1 | 30 | 2 | 4 | 0 | 48 | 4 | 24 | 2 | 64 | 15 | 30 | 6 | 7
O=C1NC(=O)/C(=C/c2ccc3c(c2)OC(F)(F)O3)S1 | 99 | 86 | 65 | 116 | 119 | 93 | 96 | 107 | 115 | 103 | 93 | 116 | 105 | 115 | 103 | 89 | 102 | 111 | 99 | 115
